Experimental data published in PubChem BioAssay.
Calls of active or inactive are those of the source.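 How the source made its calls, unless noted: active means thallium flux through the channel raised or lowered by more than 3 SD from vehicle-only wells, actives on both sides; inactive means the rest.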

How the values were obtained:
[1] = liver-stage malaria parasite growth inhibition, primary screen, cell-based, HepG2, luciferase luminescence, HepG2 viability (AID 624349; in the data active means parasite load remaining mostly below about 12%, no sharp cut-off; inactive means mostly above about 10%;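 further: 100% = mean of DMSO negative control wells on the same plate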); conditions: P. berghei liver stage in HepG2, luciferase luminescence, concentration not given here; parasite load remaining: stronger effect = lower value; viability: measured here: HepG2 viability without parasites
[2] = Cy5 fluorescence interference with SSB-bound oligo, artefact control for HCV NS3 helicase inhibitor project, biochemical, NIH Clinical Collection, E. coli SSB (AID 743268; call rule not given here)
[3] = system: Hepatitis C virus NS3 helicase; assay: HCV NS3 helicase inhibitors, primary screen, biochemical, fluorescence polarization, NIH Clinical Collection (AID 743270; call rule not given here); conditions: NS3 helicase binding to Cy5-dT15 DNA, stronger effect = higher value, concentration not given here
[4] = target: Single-stranded DNA-binding protein (Escherichia coli (strain K12)) (UniProt P0AGE0); assay: E. coli SSB displacement from DNA, counter-screen for HCV NS3 helicase inhibitor project, biochemical, fluorescence polarization, NIH Clinical Collection (AID 743271; in the data active means inhibition above about 28%); conditions: stronger effect = higher value, concentration not given here
[5] = fluorescence interference in NS3h assay format, artefact control for HCV NS3 helicase inhibitor project, biochemical, NIH Clinical Collection (AID 743272; call rule not given here;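 further: HCV NS3 helicase with a Cy5 labelled single stranded DNA probe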); conditions: fluorescence interference counterscreen, stronger effect = lower value
[6] = sensitizers of A549 cells to miR-34 induction, primary screen, imaging, A549 dox-inducible miR-34, nuclei and caspase counts (AID 1347080;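 active means compounds whose cell count with miR-34 switched on is under 0.7 times the count with it off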); conditions: A549 miR-34 inducible, Hoechst nuclei count, 48 h
[7] = viability rescue of complex I mutant cybrids, primary screen, cell-based, galactose medium, ATP luminescence (AID 1645843;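 active means z-score of at least 1.8 in each of two replicates, scored against plate mean and spread of sample wells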;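 further: positive z means more ATP and so rescue of galactose-driven cybrid death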); conditions: complex I mutant cybrid cells, 72 h, stronger effect = higher value
F380Y = assay: modulators of BK channel variants, profiling panel, selectivity assay, cell-based, U2OS BacMam, thallium flux, beta subunits (AID 1259406); conditions: at 30 µM;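 further: initial slope of Thallos dye fluorescence rise after thallium is added; log ratio against the mean of 0.3% DMSO vehicle wells on the same plate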
F380Y/beta1 = assay: as above; conditions: at 30 µM
F380Y/beta2Delta = assay: as above; conditions: at 30 µM
F380Y/beta4 = assay: as above; conditions: at 30 µM
[8] = target: Calcium-activated potassium channel subunit alpha-1 (Homo sapiens) + Leucine-rich repeat-containing protein 26 (Homo sapiens) (UniProt Q12791+Q2I0M4); assay: as above; conditions: F380Y/Slo1WT/gamma1, at 30 µM
Chain of Calcium-activated potassium channel subunit alpha-1 (Homo sapiens) + Leucine-rich repeat-containing protein 26 (Homo sapiens) (Q2I0M4 whole entry, looked up, one chain of several): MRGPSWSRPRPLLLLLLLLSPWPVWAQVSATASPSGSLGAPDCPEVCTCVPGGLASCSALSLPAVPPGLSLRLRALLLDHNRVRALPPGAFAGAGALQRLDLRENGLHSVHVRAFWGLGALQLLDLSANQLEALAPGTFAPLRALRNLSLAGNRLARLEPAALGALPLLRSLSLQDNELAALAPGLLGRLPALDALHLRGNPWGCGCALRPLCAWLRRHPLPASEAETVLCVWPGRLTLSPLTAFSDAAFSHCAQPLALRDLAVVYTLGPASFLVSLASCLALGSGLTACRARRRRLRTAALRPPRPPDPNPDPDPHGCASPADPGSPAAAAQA

R275C = assay: as above; conditions: at 30 µM
R275C/beta1 = assay: as above; conditions: at 30 µM
R275C/beta2Delta = assay: as above; conditions: at 30 µM
R275C/beta4 = assay: as above; conditions: at 30 µM
R275C/Slo1WT/beta2 = assay: as above; conditions: at 30 µM
[9] = modulation of C. elegans fzo-1 (AID 1259413; call rule not given here;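 further: fzo-1 mutant C. elegans worms in liquid wells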); conditions: C. elegans fzo-1 modulator screen, mean read-out; stronger effect = higher value
[10] = system: Neuropilin-2 / VEGF-C interaction (human); assay: inhibitors of NRP2–VEGF-C binding, biochemical, microplate binding format, z-score (AID 743281; call rule not given here); conditions: microplate NRP2/VEGF-C binding assay; stronger effect = lower value
[11] = stronger effect = lower value, cell number ratio, induced over uninduced
[12] = measured here: relative caspase fold change +Dox/-Dox
[13] = measured here: total cells with miR-34 induction, stronger effect = lower value
[14] = measured here: total cells without miR-34 induction

CC1c2cccc(O)c2C(O)=C2C(=O)[C@]3(O)C(O)=C(C(N)=O)C(=O)[C@@H](N(C)C)[C@@H]3C[C@@H]21 (some centres not stated)
inactive: parasite load remaining [1] 60.3% | fluorescence ratio [2] 1.04 | inhibition [3] -1.36% | fluorescence ratio [5] 0.95 | fold change [6, 11] 1 | z-score [7] -0.345 | log fold change Tl+ flux (F380Y) -0.00643 | log fold change Tl+ flux (F380Y/beta1) -0.038 | log fold change Tl+ flux (F380Y/beta2Delta) 0.00306 | log fold change Tl+ flux (F380Y/beta4) -0.0368 | log fold change Tl+ flux [8] 0.011 | log fold change Tl+ flux (R275C) -0.004 | log fold change Tl+ flux (R275C/beta1) -0.0442 | log fold change Tl+ flux (R275C/beta2Delta) -0.00508 | log fold change Tl+ flux (R275C/beta4) 0.0272 | log fold change Tl+ flux (R275C/Slo1WT/beta2) 0.0157
1.44: fold change [6, 12]
active: inhibition [4] 28.5%
97.3%: viability [1]
11000: cell count [6, 13] | cell count [6, 14]

C[C@@H]1C[C@H]2[C@@H]3CCC4=CC(=O)C=CC4(C)[C@@]3(F)[C@@H](O)CC2(C)[C@@]1(O)C(=O)CO (some centres not stated)
inactive: mean signal [9] 285

CCC(=O)OCC(=O)[C@@]1(OC(=O)CC)[C@@H](C)C[C@H]2[C@@H]3CCC4=CC(=O)C=CC4(C)[C@@]3(Cl)[C@@H](O)CC21C (some centres not stated)
inactive: mean signal [9] 228

C[C@]12C=CC(=O)C=C1CC[C@@H]1[C@@H]2[C@@H](O)C[C@@]2(C)[C@H]1CC[C@]2(O)C(=O)COC(=O)CCC(=O)O
inactive: parasite load remaining [1] 128% | fluorescence ratio [2] 1 | inhibition [3] 7.52% | inhibition [4] 4.52% | fluorescence ratio [5] 0.99 | log fold change Tl+ flux (F380Y) -0.0223 | log fold change Tl+ flux (F380Y/beta1) 0.0033 | log fold change Tl+ flux (F380Y/beta2Delta) 0.00204 | log fold change Tl+ flux (F380Y/beta4) -0.00342 | log fold change Tl+ flux [8] -0.00445 | log fold change Tl+ flux (R275C) -0.00218 | log fold change Tl+ flux (R275C/beta1) -0.0173 | log fold change Tl+ flux (R275C/beta2Delta) -0.00108 | log fold change Tl+ flux (R275C/beta4) -0.0167 | log fold change Tl+ flux (R275C/Slo1WT/beta2) -0.0235
72.6%: viability [1]

CN[C@@H]1[C@H](O)[C@H](NC)[C@H]2OC3(O)C(=O)C[C@@H](C)O[C@H]3O[C@@H]2[C@H]1O (some centres not stated)
inactive: mean signal [9] 224

CO[C@H]1C=CO[C@@]2(C)Oc3c(C)c(O)c4c(O)c(c5c(c4c3C2=O)NC2(CCN(CC(C)C)CC2)N=5)=NC(=O)C(C)=CC=C[C@H](C)[C@H](O)[C@@H](C)[C@@H](O)[C@@H](C)[C@H](OC(C)=O)[C@@H]1C
56.4%: viability [1]
inactive: parasite load remaining [1] 46.3% | log fold change Tl+ flux (F380Y) 0.00735 | log fold change Tl+ flux (F380Y/beta2Delta) -0.052 | log fold change Tl+ flux (F380Y/beta4) -0.0911 | log fold change Tl+ flux [8] -0.0288 | log fold change Tl+ flux (R275C/beta1) 0.0366 | log fold change Tl+ flux (R275C/beta2Delta) -0.0385 | log fold change Tl+ flux (R275C/beta4) 0.0214 | log fold change Tl+ flux (R275C/Slo1WT/beta2) 0.0234
active: log fold change Tl+ flux (F380Y/beta1) -0.0974 | log fold change Tl+ flux (R275C) -0.134

CCC(=O)NS(=O)(=O)c1ccc(-c2c(-c3ccccc3)noc2C)cc1
10300: cell count [6, 14]
68.9%: viability [1]
inactive: parasite load remaining [1] 75.3% | z-score [10] 1.11 | mean signal [9] 273 | fold change [6, 11] 0.873 | z-score [7] 0.78 | log fold change Tl+ flux (F380Y) 0.0552 | log fold change Tl+ flux (F380Y/beta2Delta) 0.000846 | log fold change Tl+ flux [8] 0.0287 | log fold change Tl+ flux (R275C) 0.0383 | log fold change Tl+ flux (R275C/beta1) -0.00911 | log fold change Tl+ flux (R275C/beta2Delta) -0.00297
1.74: fold change [6, 12]
9000: cell count [6, 13]
